Values joined by “and” are separate entries in the source; they are usually repeats but may differ in a detail not shown here. Equal entries are not always repeated. Records with an inconclusive call do not appear. Entries that show only a call come without a potency. Some compounds were tested as several samples or in several runs, with calls that do not always agree. Active and inactive are the calls of the source. The call rests on the fitted dose curve; in most records, active means well fitted inhibition curve with a large enough effect; inconclusive means small, poorly fitted or top-dose-only effect; inactive means flat fitted curve, though single readings scatter.
Assay: qHTS for Inhibitors of Plasmodium falciparum (HB3) proliferation (AID 504318); further: nearly all actives have a fitted effect of over 60% in size
Conditions: P. falciparum HB3 in erythrocytes, SYBR Green DNA, 72 h; series mostly up to 7.21 µM
From the text: Plasmodium falciparum is a virulent malarial parasite that kills 1-2 million people worldwide each year. Malaria not only inflicts tremendous suffering and morbidity on the human population, but has dramatically influenced the course of civilization with profound sociological and economic implications (Shah, S. 2010). Transmitted by mosquitoes, the sporozoite form of the parasite enters the blood stream to infect hepatocytes, where they become merozoites that infect red blood cells (erythrocytes). Within erythrocytes, merozoites begin a […] cycle of growth and division, after which the parasite is released to infect new red blood cells. Gametocytes, which form within erythrocytes as well, circulate in the bloodstream and are ingested by the mosquito, thereby completing the life cycle (see CDC website). To profile malarial lines for differential chemical responses and to identify inhibitors of malarial growth, an assay that measures P. falciparum growth and replication within erythrocytes was employed. This assay uses a DNA binding fluorescent dye (SYBR Green) to detect parasite DNA following cell lysis. Because mature erythrocytes lack DNA, only Plasmodium-derived DNA is detected. The P. falciparum line cp250, derived from a malarial isolate from Cambodia, (Mu, J., et al. 2010) was added to the panel of lines, Dd2, HB3, 7G8 and GB4 in this study. Laboratory of Assay Development and Screening Technology [ADST] and NIH Chemical Genomics Center [NCGC] Boston University, Chemistry Department, Center for Chemical Methodology and Library Development [CMLD-BU] NIH National Institute of Allergy and Infectious Diseases [NIAID]
ADST Assay Protocol Summary: The 1536-well SYBR Green viability assay was based on the method of Bennett et al (2004) and described previously in 1536-well format (Yuan J., et al. 2009). For screening 3 ul culture medium was dispensed into 1536 well black clear bottom plates (Aurora Biotechnologies) using a Multidrop Combi (Thermo Fisher Scientific Inc.), 23 nL compounds in DMSO were added by a pin transfer (Cleveland, P.H. and Koutz, P.J, 2005) using a pin tool-based delivery system (Kalypsys), and 5 ul of erythrocytes infected with P. falciparum one of five lines (cp250, Dd2, HB3, 7G8 or GB4, 0.3% parasitemia, 2.5% hematocrit final concentration) were added. The plates were incubated at 37C in a humidified incubator in 5% CO2 for 72 h, and 2 ul lysis buffer (20 mM Tris HCl, 10 mM EDTA, 0.16% saponin, 1.6% triton X, 10X SYBR Green I (supplied as 10,000X final concentration by Invitrogen) was added to each well. The plates were mixed for 25 sec with gentle shaking and incubated overnight at room temperature in the dark. The following morning, fluorescence intensity at 485(14) nm excitation and 535(25) nm emission wavelengths was measured on an EnVision (Perkin Elmer) plate reader. Plate reads were normalized relative to the control inhibitor (0.29 uM artemisinin) and vehicle (DMSO) wells present on each plate and then corrected by an algorithm using vehicle-only control plates at the beginning and end of the compound plate stack. References Shah, S. (2010). The Fever: how malaria has ruled humankind for 500,000 years. New York, Sarah Crichton Books. CDC web site, http://www.cdc.gov/malaria/about/biology/index.html Mu, J., Myers, R.A., Jiang, H., Liu, S., Ricklefs, S., Waisberg, M., Chotivanich, K., Wilairatana, P., Krudsood, S., White, N.J., et Plasmodium falciparum genome-wide scans for positive selection, recombination hot spots and resistance to antimalarial drugs Nature Genetics 2010, 42, pp 268-271 Bennett TN, Paguio, M., Gligorijevic, B., Seudieu, C., Kosar, A. D., Davidson, E., and Roepe, P. D. Novel, rapid, and inexpensive cell-based quantification of antimalarial drug efficacy Antimicrobial Agents Chemother. 2004, 48(5): pp 1807-10 Yuan J, Johnson RL, Huang RL, Wichterman J, Jiang HY, Hayton K, Fidock DA, Wellems TE, Inglese J, Austin CP, Su XZ. […]
Potency means the concentration at half of the fitted maximal effect.

Structure (SMILES) | Potency
COC1=CC2C(=O)C(C(c3ccccc3)C2C)C1(O)c1cccc(OC)c1 (stereo not given) | inactive
COC(=O)c1c(C(=O)OC)c2c3ccccc3cc(-c3ccccc3)n2c1C(=O)OC | inactive
CC(=O)OC[C@H]1O[C@H](CC=NO[C@H](C)CN2CCCCc3nc(C)c(C)cc32)C=C[C@@H]1OC(C)=O | inactive
CCC(=O)C[C@@H](NC(=O)OC)c1ccccc1 | inactive
COC(=O)C1=C(C)N(Cc2ccccc2)C(=O)NC1c1cccc(F)c1 (stereo not given) | inactive
CCN1C(=O)[C@@H]2[C@H]3[C@H](O)[C@H](O)CC(=NOC[C@@H](O)[C@H]4O[C@@H]5OC(C)(C)O[C@H]5[C@@H]4O)[C@@H]3CC[C@H]2C1=O | inactive
COC(=O)C1=C(C)N(CC#C[Si](C)(C)C)C(=O)N(C(C)=O)C1c1ccccc1 (stereo not given) | inactive
CC1(OC(=O)c2ccc(Cl)nc2)C(=O)Cc2cc(-c3ccsc3)ncc2C1=O (stereo not given) | inactive
CCCCC1=CC2=C(c3ccco3)C(=O)C(C)(OC(=O)c3ccc(OC)cc3)C(=O)C2=CN1CC1CC1 (stereo not given) | inactive
C[C@@H]1CC[C@H]2C(=O)O[C@@H](Cc3ccccc3)CN2[C@@H]1c1ccc(Br)cc1 | inactive
COC(=O)CCCC1=CC2=C(c3ccccc3)C(=O)C(C)(OC(=O)C3CCCC3)C(=O)C2=CN1C1CCCCC1 (stereo not given) | inactive
C[C@@H]1CC[C@H]2C(=O)N(Cc3cccc([N+](=O)[O-])c3)C[C@@H](O)CN2[C@@H]1c1cccc(Br)c1 | inactive
CC12C=C(C=CC=Cc3ccco3)C(C)(C1)C(C=Cc1ccco1)CC2=O (stereo not given) | inactive
Cc1cc2c(nc1C)CCCCN2C[C@H](C)ON=C[C@@H](C)[C@H](OCc1ccccc1)C(C)C | inactive
C[C@@H]1C[C@](C)(C(=O)c2ccc3c(c2)OCO3)C=C1c1ccc2c(c1)OCO2 | inactive
CC12C=C(C=Cc3ccc(Br)cc3)C(C)(C1)[C@H](c1ccc(Br)cc1)CC2=O (stereo not given in full) | 1690 nM (active)
COc1ccc(O[C@H]2C=C[C@@H](c3ccccc3)O[C@H]2COC(=O)CCC(C)=NO[C@@H]2O[C@H](COC(C)=O)[C@@H](OC(C)=O)[C@H](OC(C)=O)[C@@H]2OC(C)=O)cc1 | inactive
C=C(C(C)=O)C(O)c1cccc(OC)c1 (stereo not given) | inactive
CC1(OC(=O)CCc2ccccc2)C(=O)C=C2C=C(c3ccsc3)OC=C2C1=O (stereo not given) | inactive
C=CCN=C1NC(CCc2ccccc2)C(C(=O)OC)=C(C)N1CC (stereo not given) | inactive

Structure (SMILES) | Potency
CCN1C(=NCc2cccc(Cl)c2)N[C@@H](CCc2ccccc2)[C@H](C(=O)OC)[C@H]1C | inactive
COc1ccc(-c2nc(-c3ccccc3)oc2Nc2ccccc2C)cc1 | inactive
COc1cccc([C@H]2Oc3ccc(OC)cc3C(=NOCC[C@@H]3C=C[C@H](OC(C)=O)[C@@H](COC(C)=O)O3)[C@H]2O)c1 | inactive
COC(=O)CC=C[C@@H](C)[C@H](OC)c1ccccc1Br | inactive and 1.9 µM (active)
CC(CCN1CCCc2nc(C)c(C)cc21)=NO[C@@H](C)c1cc(-c2c(C)cc(C)cc2C)no1 | inactive
CC1(OC(=O)CCc2ccccc2)C(=O)C=C2C=C(c3ccc(C#N)cc3)N(C(CO)CO)C=C2C1=O (stereo not given) | inactive
CC(C)=CCCC(C)=CCON=C1C[C@@H](O)[C@@H](O)[C@@H]2[C@H]3C(=O)N(c4ccc(F)cc4F)C(=O)[C@@H]3CC[C@H]12 | inactive
CC(=O)O[C@@H]1C(CO[Si](C)(C)C(C)(C)C)=C(Br)C(=O)[C@@H]2O[C@]12C | inactive
COC(=O)[C@H](COC(C)(C)C)NC(=O)O[C@@H]1C(=O)c2cc(OC)ccc2O[C@H]1c1cccc(OC)c1 | inactive
C(#C[C@@H]1C=C[C@H]2OC(c3ccccc3)OC[C@H]2O1)c1ccccc1 (stereo not given in full) | inactive
COc1cccc2c1C1(CCCCC1)CC2NC(=O)C(F)(F)F (stereo not given) | inactive
CC1(OC(=O)c2ccc(Cl)nc2)C(=O)C=C2C=C3CCCN3C=C2C1=O (stereo not given) | inactive
COC(=O)C[C@H]1c2ccccc2[C@@H]2C(=C[C@@H](C)[C@H]3C(=O)N(O)C(=O)[C@H]32)N1C(=O)OC | inactive
COC1=C[C@H](C(=O)NCc2ccc(Br)cc2)C(C)C(c2ccccc2)CC1=O (stereo not given in full) | inactive
CCN1C(=NCc2ccco2)N[C@@H](CCc2ccccc2)[C@H](C(=O)OC)[C@H]1C | inactive
CCOC(=O)NN=C1C[C@@H](O)[C@@H](O)[C@@H]2[C@H]3C(=O)N(C[C@@H]4CCCO4)C(=O)[C@@H]3CC[C@H]12 | inactive
N#Cc1ccc2c(c1)C[C@]1(c3ccsc3)OC3=C(C(=O)OC4(CCCCC4)C3)[C@H]2O1 | inactive
C=CCN=C1NC(c2cccc(F)c2)C(C(=O)OC)=C(C)N1Cc1ccccc1 (stereo not given) | inactive
C=CCCN1C=C(C(=O)OCC)C(c2ccccc2)NC1=O (stereo not given) | inactive
CCOC(=O)CN1C(=O)[C@]2(OCCC=C[C@@H]2C)c2cc(OC)ccc21 | inactive

— PubChem BioAssay (NCATS)
